Assay [1] has as its system Zika virus NS2B-NS3 protease (linked construct). Description: Primary screen NINDS Rhodamine qHTS for Zika virus inhibitors (AID 1347160). Also: nearly all actives have a fitted effect of over 55% in size. Also: potency is read from the fitted curve at half-maximal effect. As to activity change, negative = inhibition: % is scaled to controls: 0 for no effect and ±100 for the full control effect. The method, boiled down:
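Aprotinin served as in-plate control. Conditions: 25 nM linked NS2B-NS3, pH 8.0 Tris buffer, titrated compounds, 15 min preincubation and 15 min reaction with 1.5 microM Rhod110 substrate at room temperature.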
In general terms: Quantitative high-throughput screening tests each substance at several concentrations.

Assay [2] in a line: HPAF-II Cancer Cell Toxicity qHTS against the NCATS CANVASS Library (AID 1347346). Also: series mostly up to about 38 µM; % is scaled to controls: 0 for no effect and ±100 for the full control effect; nearly all actives have a fitted effect of over 55% in size. The method, boiled down: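 First, HPAF-II cells are plated (1000 cells/well) and held 4 h at 37 degrees C. Next, compounds are pin-transferred as an 11-point series. After 72 h, CellTiter-Glo is added and luminescence measured.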
Assay [3] can be described thus: OV-SAHO Cancer Cell Toxicity qHTS against the NCATS CANVASS Library (AID 1347348). Also: series mostly up to about 38 µM; % is scaled to controls: 0 for no effect and ±100 for the full control effect; nearly all actives have a fitted effect of over 55% in size. The method, boiled down: (§1)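 Following a 4 h pre-incubation of 1000 seeded cells, compounds were pinned in an 11-pnt dilution series and left for 72 h; viability then came from CellTiter-Glo.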
The nature of assay [4]: U-118MG Cancer Cell Toxicity qHTS against the NCATS CANVASS Library (AID 1347351). As to activity change, negative = cytotoxicity: series mostly up to about 38 µM; % is scaled to controls: 0 for no effect and ±100 for the full control effect. The method, boiled down:
as §1

Assay [5] in a line: COV-362 Cancer Cell Toxicity qHTS against the NCATS CANVASS Library (AID 1347352). Also: series mostly up to about 38 µM; % is scaled to controls: 0 for no effect and ±100 for the full control effect. The method, boiled down:
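First, 1000 cells go into each well and rest for 4 hours. Next, an 11-point dilution range is pinned in. Plates then incubate 72 hours before CellTiter-Glo addition and luminescence reading.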

Assay [6] in a line: HEK293 18hr Apoptosis Induction qHTS against the NCATS CANVASS Library (AID 1347357). Also: 0% is about no effect. The method, boiled down:
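HEK293 cells (500 per well, DMEM with 10% FBS) were treated with natural products, incubated 18 hours at 37 degrees C, then caspase-3/7 activity was read by Caspase-Glo luminescence after 15 min at room temperature.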

Assay [7] in a line: HPAF-II 12hr Apoptosis Induction qHTS against the NCATS CANVASS Library (AID 1347358). Also: 0% is about no effect. The method, boiled down: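 Cells plated at 500 per well are dosed with compound and incubated 12 hours at 37 degrees C. Caspase-Glo 3/7 reagent is added and, after 15 min at room temperature, luminescence proportional to caspase activity is measured.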
A short description of assay [8]: HEK293 24hr Apoptosis Induction qHTS against the NCATS CANVASS Library (AID 1347359). Also: 0% is about no effect. The method, boiled down:
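Caspase-3/7 activation measured as luminescence from the DEVD-based Caspase-Glo reagent, 15 min at room temperature, following 24-hour compound treatment of HEK293 cells.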

Assay [9] in a line: HPAF-II 18hr Apoptosis Induction qHTS against the NCATS CANVASS Library (AID 1347360). Also: 0% is about no effect. An outline of the steps: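 HPAF-II cells (500/well, DMEM + 10% FBS) were exposed to compounds for 18 hours at 37 degrees C. Caspase-3/7 activity was then read by Caspase-Glo 3/7 luminescence after 15 min at room temperature.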
Assay [10] is described as follows: HEK293 12hr Apoptosis Induction qHTS against the NCATS CANVASS Library (AID 1347361). Also: 0% is about no effect. The method, boiled down:
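Read-out: Caspase-Glo 3/7 luminescence (DEVD substrate), 15 min RT. Preceded by 12 h compound exposure of HEK293, 500 cells/well, 11-pt qHTS titration; doxorubicin titration as control.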

The target of assay [11] is Luciferin 4-monooxygenase (Photinus pyralis) (UniProt P08659). Description: Firefly luciferase counterscreen qHTS: Assay Interference Panel against the NCATS CANVASS Library (AID 1347363). Also: series mostly up to about 57 µM; 0% is about no effect. The method, boiled down: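 Luminescence inhibition readout: compounds (11-point qHTS) sat 15 min at room temperature with substrate mix (0.013 mM luciferin and ATP), then firefly luciferase was added and signal read 5 min later.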

The nature of assay [12]: MCF7 Cancer Cell Toxicity qHTS against the NCATS CANVASS Library (AID 1347369). The method, boiled down: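 MCF7, 500 cells/well; cpds 11-pt qHTS; 72 hr, 37C/5% CO2; CellTiterGlo ATP luminescence.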
Assay [13] is described as follows: qHTS for ATAD5 Antagonist screened against the NCATS CANVASS Library (AID 1347370).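 Also: HEK293T cells carrying an ATAD5 luciferase reporter co-treated with 10 µM 5-fluorouridine; series mostly up to about 46 µM; % is scaled to controls: 0 for no effect and ±100 for the full control effect; nearly all actives have a fitted effect of over 65% in size.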 An outline of the steps:
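Compounds (11-point) co-dosed with 10 µM 5-FUrd for 16 h at 37 °C onto HEK293T-ATAD5 luciferase reporter cells. Viability measured by CellTiter-Fluor fluorescence, then ATAD5 reporter signal by luminescence.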

The nature of assay [14]: J3T Cancer Cell Toxicity qHTS against the NCATS CANVASS Library (AID 1347371). The method, boiled down: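 Luminescence from CellTiterGlo, reporting cellular ATP, serves as the viability measure after 72 hr compound treatment of J3T canine glioma cells seeded at 500 cells/well.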
Assay [15] addresses Nuclear receptor subfamily 1 group I member 3 (Homo sapiens) (UniProt Q14994). Kind of assay: qHTS for Constitutive Androstane Receptor (CAR) Antagonist screened against the NCATS CANVASS Library (AID 1347372).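 Also: cells stimulated with 50 nM CITCO agonist so inhibition reflects antagonism; series mostly up to about 46 µM; % is scaled to controls: 0 for no effect and ±100 for the full control effect.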 An outline of the steps:
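Antagonist mode: compound added alongside 50 nM CITCO to HepG2-hCAR-CYP2B6 reporter cells, 24hr at 37C. Viability by CellTiter-Fluor fluorescence, then CAR-driven luciferase by ONE-Glo luminescence.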

Assay [16] can be described thus: qHTS for Inflammasome Signaling Inhibitors: IL-1-beta AlphaLISA screen against the NCATS CANVASS Library (AID 1347379).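 Also: human THP-1 cells primed with LPS then triggered with ATP.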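 As to activity change, negative = inhibition: secreted IL-1B measured as AlphaLISA emission at 615 nm; % is scaled to controls: 0 for no effect and ±100 for the full control effect; lower signal means less IL-1B release which is the wanted effect.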 An outline of the steps: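 Secreted IL-1B from human THP-1 cells quantified by AlphaLISA 16 hr after compound addition (final up to 57.5 uM). A 1 hr compound pretreatment preceded inflammasome activation with 250 ng/mL LPS plus 1.25 mM ATP (final).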

Assay [17] is described as follows: Inflammasome Signaling qHTS Counterscreen: IL-1-beta AlphaLISA counterscreen against the NCATS CANVASS Library (AID 1347381).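 Also: cell-free check with purified IL-1β in medium and no THP-1 cells; series mostly up to about 57 µM; 0% is about no effect.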 The method, boiled down: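 Purified IL-1-beta (4 pg/well) + compound, 11-pt conc. series; acceptor beads 6 ug/mL + biotin-Ab 0.6 nM final, 1 h RT; SA-donor 24 ug/ml final, 30 min dark RT; read ex 680/em 615.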
A short description of assay [18]: Cytotoxicity qHTS for assessment of Hepg2 cells membrane integrity screened against the NCATS CANVASS Library (AID 1347387). The method, boiled down: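 Cells were seeded at 2000 per well and left overnight to attach. Compounds were pin-transferred to give 0.59 nM - 46 uM in an 11-point series and incubated 5 hr at 37C. CytoTox-ONE reagent was added and, after 10 min at room temperature, fluorescence (ex 560, em 590 nm) was read.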

Assay [19] in a line: Vero-766 cells viability qHTS against the NCATS CANVASS Library: Counterscreen for Zika virus inhibition assay (AID 1347394). Also: series mostly up to about 46 µM; % is scaled to controls: 0 for no effect and ±100 for the full control effect; nearly all actives have a fitted effect of over 60% in size. An outline of the steps:
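Uninfected Vero 766 (African green monkey) cells, 1000/well, attached overnight, then exposed 72 h at 37C to compounds (11-point qHTS). Viability read by CellTiter-Glo luminescence; media-only wells served as 100% inhibition.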

Assay [20] in a line: 10-beta competent E. coli microbial cell viability qHTS against the NCATS CANVASS Library (AID 1347376). Also: series mostly up to about 46 µM; 0% is about no effect. The method, boiled down: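 Bacterial suspension diluted to 0.2 OD was dosed with compounds, 11-point series, then held overnight at 37C. BacTiter-Glo reagent was added, and after 20 min at room temperature ATP-dependent luminescence was measured.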

Values without a mark were called inactive. Inconclusive results are not listed. Calls of active or inactive are those of the source. Calls follow the shape of the dose curve; as a rule, active = well fitted curve in the direction sought with a large enough effect; inconclusive = small, poorly fitted or top-dose-only effect, or another doubt; inactive = no such curve, though single readings can be large; an effect the other way counts as inactive or inconclusive.

Chain of Luciferin 4-monooxygenase (Photinus pyralis) (P08659 whole entry, looked up): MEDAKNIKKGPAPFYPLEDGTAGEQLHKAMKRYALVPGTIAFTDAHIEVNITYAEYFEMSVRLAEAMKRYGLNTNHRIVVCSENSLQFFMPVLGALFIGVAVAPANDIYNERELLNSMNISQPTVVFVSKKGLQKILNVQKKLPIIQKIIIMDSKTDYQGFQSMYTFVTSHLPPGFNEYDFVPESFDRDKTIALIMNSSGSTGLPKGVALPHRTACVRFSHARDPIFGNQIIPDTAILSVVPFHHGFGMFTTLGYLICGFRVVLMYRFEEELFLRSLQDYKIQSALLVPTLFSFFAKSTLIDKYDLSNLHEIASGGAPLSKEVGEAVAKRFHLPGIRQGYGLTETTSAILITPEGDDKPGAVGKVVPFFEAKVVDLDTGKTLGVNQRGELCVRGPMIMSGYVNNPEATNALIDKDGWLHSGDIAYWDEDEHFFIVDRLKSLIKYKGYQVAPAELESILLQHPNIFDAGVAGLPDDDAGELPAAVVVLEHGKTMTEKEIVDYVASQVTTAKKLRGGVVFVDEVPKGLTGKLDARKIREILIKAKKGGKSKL
Chain of Nuclear receptor subfamily 1 group I member 3 (Homo sapiens) (Q14994 whole entry, looked up): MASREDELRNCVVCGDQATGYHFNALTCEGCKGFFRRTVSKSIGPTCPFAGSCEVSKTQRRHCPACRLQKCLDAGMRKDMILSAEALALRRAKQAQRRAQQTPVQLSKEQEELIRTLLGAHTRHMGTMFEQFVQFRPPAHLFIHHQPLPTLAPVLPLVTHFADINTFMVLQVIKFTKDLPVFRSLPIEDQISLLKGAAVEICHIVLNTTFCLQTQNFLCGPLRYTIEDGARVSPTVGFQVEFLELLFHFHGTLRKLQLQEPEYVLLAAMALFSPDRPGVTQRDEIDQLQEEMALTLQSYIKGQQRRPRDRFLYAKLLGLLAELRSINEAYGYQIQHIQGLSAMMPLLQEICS

As for `COc1ccc([C@@H]2c3cc(OC)c(OC)cc3C(=O)[C@H](C)C2C)cc1OC` (some centres undefined), the Potency entry in assay [1] was “inactive”. In addition, the activity change, negative = cytotoxicity is 3.84% [at 7.64 µM] in assay [2]; -3.3% [at 7.64 µM] in [3]; 3.5% [at 7.64 µM] in assay [4]; -1.95% [at 7.64 µM] in assay [5]; -14.7% [at 9.17 µM] in [12]. For the same compound, the caspase activation is 3.8% [at 9.19 µM] in [6], 2.3% [at 9.19 µM] in [7], 1.74% [at 9.19 µM] in assay [9] and 2.92% [at 9.19 µM] in assay [10]. In addition, the activation in assay [8] was 3.39% [at 9.19 µM]. The activity change, negative = inhibition is 4.08% [at 11.5 µM] in [11], -23.2% [at 9.19 µM] in [13], -2.16% [at 9.19 µM] in [15] and -8.6% [at 11.5 µM] in assay [17]. Besides, the outcome is “inactive [at 9.19 µM]” in assay [14] and “inactive [at 11.5 µM]” in assay [16]. Further, the cytotoxicity (LDH release) in assay [18] is 0.689 [at 9.19 µM]. In addition, the activity change, negative = cytotoxic in [19] was -18.3% [at 9.19 µM].

Consider `CNc1ccc(Cl)cc1C(=O)OC[C@]1(C)[C@H]2CC[C@]3(C)[C@@H](C[C@@H](OC)[C@H](C)[C@H]3C3=C(O)C(=O)OC3O)[C@]2(C)CC[C@H]1O` (some centres undefined), for which the Potency in assay [1] is 6.21 µM (active). Also, the Potency result in assay [2], in [3], in assay [4], in assay [5], in assay [6] and in [7] was “inactive” in each case. Further, the Potency result in assay [8], in assay [9], in [10], in assay [11], in [12] and in assay [13] was “inactive” each time. For the same compound, the Potency entry in assay [14], in [15], in assay [16] and in assay [19] was “inactive” in each case. The compound was called inactive in [20], in [17] and in assay [18].

With `O=C1CC(c2cc(O)cc(O)c2)Oc2cc(O)ccc21` (centres undefined), the Potency in [1] was 34.9 µM (active). The Potency entry in [2], in [3], in assay [4], in assay [5], in [6] and in assay [7] was “inactive” throughout. Moreover, the Potency result in assay [8], in [9], in assay [10], in assay [11], in assay [12] and in [13] was “inactive” each time. Besides, the Potency result in [14], in assay [15], in assay [16] and in [19] was “inactive” each time. The compound was called inactive in [20], in [17] and in assay [18].

On to `O=c1cc(-c2ccc(O)c(O[C@@H]3O[C@H](CO)[C@@H](O)[C@H](O)[C@H]3O)c2)oc2cc(O[C@@H]3O[C@H](CO)[C@@H](O)[C@H](O)[C@H]3O)cc(O)c12`, for which, in assay [1], the Potency is 27.7 µM (active). In addition, the Potency entry in assay [2], in assay [3], in assay [4], in [5], in assay [6] and in assay [7] was “inactive” throughout. In addition, the Potency result in assay [8], in assay [9], in [10], in assay [11], in assay [12] and in [13] was “inactive” throughout. Further, the Potency result in [14], in [15], in assay [16] and in assay [19] was “inactive” each time. The compound was called inactive in [20], in assay [17] and in assay [18].

`O=C(O)CC1OC(=O)c2c(O)cccc21` (centres undefined): the Potency entry in [1], in assay [2], in assay [3], in assay [4], in assay [5] and in assay [6] was “inactive” in each case. Also, the Potency entry in [7], in assay [8], in assay [9], in assay [10], in [11] and in [12] was “inactive” in each case. For the same compound, the Potency result in assay [13], in [14], in assay [15], in [16] and in assay [19] was “inactive” throughout. Besides, the outcome in [20], in assay [17] and in [18] was inactive.

For the origin of these results see PubChem BioAssay (NCATS).
